Fam108B counter = counter-screen for RBBP9 inhibitors: inhibitors of mouse Fam108B; recombinant Fam108B, FP-Rh probe fluorescence polarization; inhibition, % at 9.51 µM; 300,000 compounds, 0.33% hits; AID 1947;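 active means inhibition above the screen mean inhibition plus 3 SD, computed separately per campaign, cut at about 18% in these data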;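 further: inhibitors lower polarization as less probe binds the enzyme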
pPAFAH inh = pPAFAH (human) enzyme inhibition; Q13093; recombinant pPAFAH, FP-rhodamine probe fluorescence polarization; inhibition, % at 3.39 µM; 330,000 compounds, 1.5% hits; AID 463082;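 active means inhibition above the mean inhibition across the screen plus 3 SD, cut at about 25% in these data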;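 further: inhibitors block binding of the rhodamine activity-based probe so polarization drops; 0% = enzyme with DMSO and 100% = wells lacking pPAFAH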
Target sequence (Q13093 whole entry, looked up): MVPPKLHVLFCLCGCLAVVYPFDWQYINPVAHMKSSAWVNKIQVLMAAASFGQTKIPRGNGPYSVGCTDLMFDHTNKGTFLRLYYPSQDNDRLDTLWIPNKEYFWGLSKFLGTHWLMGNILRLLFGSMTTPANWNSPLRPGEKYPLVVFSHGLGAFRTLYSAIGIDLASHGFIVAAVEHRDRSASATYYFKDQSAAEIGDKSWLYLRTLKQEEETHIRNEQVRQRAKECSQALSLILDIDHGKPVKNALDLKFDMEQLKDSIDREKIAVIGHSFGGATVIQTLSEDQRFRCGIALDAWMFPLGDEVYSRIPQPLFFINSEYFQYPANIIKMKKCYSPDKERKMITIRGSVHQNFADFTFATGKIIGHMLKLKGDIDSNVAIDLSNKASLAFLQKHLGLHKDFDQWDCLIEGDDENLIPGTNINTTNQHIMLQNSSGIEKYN
PAFAH2 inh = PAFAH2 (human) inhibition | Q99487 | recombinant PAFAH2, FP-rhodamine activity probe, fluorescence polarization | inhibition, % at 3.39 µM | 340,000 compounds, 0.99% hits | AID 492956;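 active means inhibition above the mean over all tested compounds plus 3 SD, cut at about 30% in these data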;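 further: inhibitors block probe labeling of enzyme so polarization drops; 0% = enzyme with DMSO and 100% = wells lacking PAFAH2 protein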
PAFAH1B2 inh = blocks human PAF acetylhydrolase 1b catalytic subunit 2; P68402; recombinant PAFAH1B2, FP-rhodamine activity probe, fluorescence polarization; inhibition, % at 3.39 µM; 340,000 compounds, 1.2% hits;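 active means inhibition above the mean of all tested compounds plus 3 SD, cut at about 24% in these data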;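 further: 0% = enzyme with DMSO and 100% = wells lacking PAFAH1B2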
Target sequence (P68402 whole entry, looked up): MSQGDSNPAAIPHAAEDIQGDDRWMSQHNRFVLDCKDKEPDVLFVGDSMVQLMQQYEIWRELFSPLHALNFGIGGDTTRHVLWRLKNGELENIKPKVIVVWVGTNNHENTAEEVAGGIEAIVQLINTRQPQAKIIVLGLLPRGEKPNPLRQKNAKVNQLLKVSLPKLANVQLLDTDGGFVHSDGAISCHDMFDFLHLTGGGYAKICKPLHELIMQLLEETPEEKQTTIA
PME-1 inh = blocks human protein phosphatase methylesterase 1; recombinant PME-1, FP-Rh probe fluorescence polarization; 320,000 compounds, 0.53% hits; Q9Y570; inhibition, % at 5.9 µM;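 active means inhibition above the campaign mean of all compounds plus 3 SD, cut at about 26% in these data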;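 further: competitive labeling of PME-1 active site by serine hydrolase directed probe; 0% = PME-1 with DMSO and 100% = wells lacking PME-1 enzyme; inhibitors block probe labeling so polarization falls and inhibition rises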
PAFAH1B3 FP inh = blocks human PAF acetylhydrolase 1B catalytic subunit 3 | Q15102 | recombinant PAFAH1B3, FP-rhodamine probe, fluorescence polarization | inhibition, % at 3.39 µM | 340,000 compounds, 0.28% hits | AID 492972;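 active means inhibition above the screen-wide average of all tested compounds plus 3 SD, cut at about 25% in these data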;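 further: 0% = enzyme with DMSO only and 100% = wells lacking PAFAH1B3 protein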
Fam108b inh conf = confirmation of mouse Fam108b serine hydrolase inhibitors. shares compounds with Fam108B counter. inhibition, % at 9.51 µM. recombinant Fam108b, FP-Rh probe fluorescence polarization. 930 compounds, 44% hits;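 active means inhibition above a limit from the primary screen, the mean over all compounds plus 3 SD, cut at about 19% in these data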;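 further: 0% = median of active Fam108b wells and 100% = catalytically dead S170A mutant; inhibitors free the probe so polarization falls as inhibition rises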
Fam108b ABPP HTS = inhibits mouse Fam108b in gel-based ABPP | shares compounds with Fam108B counter | recombinant Fam108b, fluorophosphonate probe | inhibition, % at 20 µM | 260 compounds, 44% hits | AID 588649; in the data active means inhibition above about 40%
pPAFAH FP conf = confirmation of human plasma PAF acetylhydrolase (pPAFAH) inhibitors. shares compounds with pPAFAH inh. recombinant pPAFAH, FP-Rh probe fluorescence polarization. inhibition, % at 3.39 µM. 2,300 compounds, 72% hits. AID 463230;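 active means mean inhibition of the triplicate above the hit cutoff set for the earlier primary screen, cut at about 25% in these data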;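 further: 0% = enzyme with DMSO and 100% = wells lacking pPAFAH enzyme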
* hit, by the source's call; x = not tested or not shown; + = active, no number. In the library only some 2.9% were active in any assay of this set; here they are far more common.

SMILES | Fam108B counter | pPAFAH inh | PAFAH2 inh | PAFAH1B2 inh | PME-1 inh | PAFAH1B3 FP inh | Fam108b inh conf | pPAFAH FP conf | others
CC(C)C(C(=O)O)N1C(=O)/C(=C/C=C/c2ccco2)SC1=S (stereo unspecified) | 38.4* | 78.5* | 60.6* | 16.8 | -30.5 | 23.1 | -0.5 | 54.0*
Fc1ccccc1CNc1nc(-c2cccnc2)nc2ccccc12 | -3.1 | 6.5 | -4.4 | -1.7 | -0.8 | 5.9 | x | x
Cc1cc(C(C#N)c2ccc(Cl)cc2)c(Cl)cc1NC(=O)c1cc(I)cc(I)c1O (stereo unspecified) | 25.3* | 46.5* | 13.0 | 11.0 | 40.2* | 10.7 | 41.7* | 40.8* | Fam108b ABPP HTS=45.0*
COc1cccc(=O)c2c(C)n(-c3ccc(C(=O)O)cc3)c(C)c12 | 18.4* | 36.9* | 10.0 | 1.9 | -17.4 | 6.3 | 0.6 | 0.8
O=S(=O)(O)c1cccc2c(N=Nc3ccc(O)c4ncccc34)cccc12 | 50.1* | 91.9* | 65.7* | 40.8* | 24.2 | 63.8* | 44.6* | 91.4* | Fam108b ABPP HTS=0.0
C/C(=N\NC(=O)OC(C)(C)C)c1ccccc1Br | 5.0 | 1.2 | -3.7 | -3.8 | 6.3 | 4.9 | x | x
CN=c1scc(-c2cccs2)n1/N=C/c1ccccc1O | 1.7 | 5.6 | 0.9 | 4.7 | 10.5 | 5.6 | x | x
O=c1oc2ccccc2cc1-c1nc2c(s1)CCc1ccccc1-2 | 1.1 | 5.3 | -6.6 | 0.8 | -4.2 | 1.6 | x | x
O=C(O)CCCNc1cc(N2CCN(C(=O)c3ccco3)CC2)c2noc3c2c1C(=O)c1ccccc1-3 | 35.3* | 57.1* | 21.0 | 14.0 | 6.2 | 18.0 | 40.8* | 30.8* | Fam108b ABPP HTS=75.0*
CCCc1cc(=O)[nH]c(SCC(=O)Nc2c(C)n(C)n(-c3ccccc3)c2=O)n1 | x | 3.6 | 0.8 | 1.6 | x | 6.1 | x | x
Cc1ccc2nc(-c3ccccc3O)c(Nc3ccc4c(c3)OCCO4)n2c1 | 14.8 | 23.1 | 5.0 | 3.1 | 5.6 | 6.5 | x | x
CC(=O)C1=C(O)C(=O)N(c2ccccn2)C1c1ccccc1[N+](=O)[O-] (stereo unspecified) | -2.1 | 1.4 | 2.2 | 7.2 | -3.7 | 2.1 | x | x
CN(C(=O)c1ccc(NC(=O)Cc2cccc(NC(=O)C3CCN(C(=O)C4CCCCC4)CC3)c2)cc1)C1CCCC1 | x | -4.3 | -8.1 | 0.9 | 0.6 | -4.5 | x | x
COc1cccc(C(=O)NCC2CCCN(C(=O)c3ccc(C=O)cc3)C2)c1OC (stereo unspecified) | 4.2 | 5.1 | 3.5 | -1.8 | 2.5 | -1.8 | x | x
COCCn1c(N)c(C(=O)OCc2ccccc2)c2nc3ccccc3nc21 | 42.2* | 14.1 | 4.2 | 4.0 | -4.4 | 10.6 | -2.1 | x
O=C(NN1C(=O)/C(=C/C=C/c2ccco2)SC1=S)c1ccncc1 | 41.0* | 72.1* | x | x | -27.0 | x | 9.5 | 16.3
O=C1/C(=C/C=C/c2ccco2)SC(=S)N1c1ccc(O)cc1 | 19.4* | 83.0* | 16.5 | -4.1 | -10.4 | 6.9 | -1.4 | 40.7*
CC(=O)Oc1ccc2c(c1)Oc1cc(OC(C)=O)ccc1C21OC(=O)c2ccccc21 | 106.9* | 99.3* | 123.8* | 110.3* | 120.9* | 129.0* | 144.7* | 89.6* | Fam108b ABPP HTS=0.0
CCOC(=O)c1c(NC(=O)/C=C/c2ccc3c(c2)OCO3)sc(C)c1CC | 81.6* | -4.2 | -8.3 | -3.2 | -29.9 | 1.7 | -7.0 | x
Cc1nn(-c2ccc(Br)cc2)c(=O)c2ccccc12 | 88.4* | 51.1* | 3.3 | 0.8 | 93.2* | 4.9 | -11.5 | 3.1
Cc1ccc(OCCC(=O)OCC(=O)Nc2cc(C)cc(C)c2)cc1 | -0.1 | 16.3 | -4.0 | 5.2 | 5.4 | -2.5 | x | x
CCc1noc(C)c1C(=O)OCC(=O)c1ccc(NC(C)=O)cc1F | x | 0.9 | -3.1 | 1.0 | x | 6.1 | x | x
COc1cccc(NS(=O)(=O)c2ccc3c(c2)C2C=CCC2C(c2ccc(C(=O)O)cc2)N3)c1 (stereo unspecified) | 42.7* | 61.0* | 68.1* | 36.4* | -15.9 | 40.2* | 16.4 | 60.5*
Cc1cccc(C(=O)NCC(=O)N2CCN(c3ccccn3)CC2)c1 | x | 6.2 | 15.9 | 1.0 | x | 3.6 | x | x
Cc1cc(N/N=C/c2ccc(O)cc2O)nc(-c2ccccc2O)n1 | 34.0* | 15.7 | 6.0 | 3.5 | 65.3* | 13.0 | 13.8 | x
SMILES | Fam108B counter | pPAFAH inh | PAFAH2 inh | PAFAH1B2 inh | PME-1 inh | PAFAH1B3 FP inh | Fam108b inh conf | pPAFAH FP conf | others
Cc1cc(C(F)(F)F)c(C#N)c(SCC(=O)Nc2nc3cc(Br)ccc3s2)n1 | -22.4 | -1.3 | -54.0 | -28.5 | -26.7 | -57.3 | x | x
O=C1N[C@@H](Cc2c[nH]c3ccccc23)COC(=O)[C@H](Cc2ccc(F)cc2)C/C=C\C[C@@H]1CC(=O)N(CCO)Cc1ccccc1 | x | 7.5 | 1.2 | 7.3 | x | 7.1 | x | x
COc1ccccc1Oc1c(C)oc2c(CN3CCN(CCO)CC3)c(O)ccc2c1=O | 46.9* | 41.1* | x | x | 40.9* | x | -7.2 | 4.1
COc1ccc(OC)c(-c2c3cc(O)c(=O)cc-3oc3cc(O)c(O)cc23)c1 | 72.5* | 92.8* | 73.2* | 74.0* | 58.6* | 58.2* | 109.5* | 85.5*
CSc1nsc(/C=C/Nc2ccc(O)cc2C)c1C#N | 21.2* | 48.0* | 22.1 | 12.1 | 50.6* | 13.6 | 13.9 | 9.4
CCN(CC)C(=O)c1ccc(-c2nnc(OC)c3ccccc23)cc1 | 2.3 | -2.9 | -2.8 | 5.6 | 12.1 | 1.6 | x | x
CC(=O)N1CCc2cc(S(=O)(=O)CCC(=O)NCc3ccc(F)cc3)ccc21 | -0.1 | -0.6 | 5.9 | 0.3 | -4.6 | 3.2 | x | x
CCOC(=O)C[C@H]1c2cc(F)ccc2S(=O)(=O)N1C1CCCC1 | -0.7 | 4.5 | 1.4 | 2.6 | 1.1 | -2.4 | x | x
Cc1oc2c(c1C(=O)c1ccccc1)C(=O)C(=O)c1ccccc1-2 | 55.0* | 35.6* | 34.4* | 5.6 | 28.6* | 16.4 | 35.2* | 25.1* | Fam108b ABPP HTS=25.0
CCN(CC)C1=CC2=CC(=C(C#N)C#N)CCC2CC1 (stereo unspecified) | -0.5 | 8.1 | 6.0 | -5.7 | 7.3 | 12.5 | x | x
O=C(N/N=C/c1ccc(-c2ccc(S(=O)(=O)Nc3ncccn3)cc2)o1)c1cc2ccccc2cc1O | 23.6* | 78.2* | 34.2* | 24.9* | -2.9 | 35.2* | 20.4* | 75.7*
COc1cc(N)c2ncccc2c1Cl | x | x | -2.6 | 6.2 | x | 1.6 | x | x
CCC(C(=O)NCc1ccco1)n1nc(C)c2c(C)n(-c3ccccc3)nc2c1=O (stereo unspecified) | 1.4 | 2.6 | 10.0 | -0.2 | 1.0 | -1.2 | x | x
